Activity calls are given as the source filed them. How the source made its calls: active means hit-call score of the fitted dose curve at least 0.9, where 1 is the maximum; inactive means score below 0.9.
Assays:
Settings in all cases: mRNA level, 48 h; actives raise or lower the signal
[1] = read-out: matrix metalloproteinase-3 (MMP3), MMP3 (gene 4314); assay: LTEA_HepaRG_MMP3: Life Technologies and Expression Analysis (LTEA) Assay for matrix metalloproteinase-3 (MMP3) using HepaRG (AID 2283519)
How it was run: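 Fluidigm-based TaqMan qRT-PCR, normalized to ACTB, GAPDH and POLR2A and fitted bidirectionally versus 0.5% DMSO, measured transcript levels. Treatment: duplicate 48 h exposures of HepaRG cells, ~100,000/well, to eight half-log concentrations topping at 100 uM.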

[2] = read-out: Paternally Expressed 10 (PEG10), PEG10 (gene 23089); assay: LTEA_HepaRG_PEG10: Life Technologies and Expression Analysis (LTEA) Assay for Paternally Expressed 10 (PEG10) using HepaRG (AID 2283520);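 on AC50: PEG10 transcript by qRT-PCR normalised to ACTB GAPDH and POLR2A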
How it was run: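 After 48 h exposure of differentiated HepaRG cells (0.5% DMSO vehicle, eight concentrations up to 100 uM, duplicates), PEG10 mRNA was measured by TaqMan qRT-PCR. Values were normalised to endogenous control genes and analysed bidirectionally against vehicle.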

[3] = read-out: Nuclear factor NF-kappa-B p105 subunit (Homo sapiens) (UniProt P19838); assay: LTEA_HepaRG_NFKB1: Life Technologies and Expression Analysis (LTEA) Assay for Nuclear Factor Kappa B Subunit 1 (NFKB1) using HepaRG (AID 2283521)
How it was run: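 Differentiated human HepaRG cells in serum-free induction medium with 0.5% DMSO were exposed for 48 h to eight half-log concentrations, top 100 uM, in duplicate. NFKB1 mRNA measured by Fluidigm TaqMan qRT-PCR, normalised to ACTB, GAPDH and POLR2A; bidirectional fit versus DMSO.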

[4] = read-out: Protein phosphatase 2A (PPP2R4), PTPA (gene 5524); assay: LTEA_HepaRG_PPP2R4: Life Technologies and Expression Analysis (LTEA) Assay for Protein phosphatase 2A (PPP2R4) using HepaRG (AID 2283522)
How it was run: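 Using HepaRG cultures maintained in 0.5% DMSO, chemicals are tested 48 h at up to 100 uM in duplicate. Induction or suppression of PPP2R4 mRNA, measured by qRT-PCR, is fitted bidirectionally against the vehicle baseline.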

[5] = read-out: Phosphatase and tensin (PTEN), PTEN (gene 5728); assay: LTEA_HepaRG_PTEN: Life Technologies and Expression Analysis (LTEA) Assay for Phosphatase and tensin (PTEN) using HepaRG (AID 2283523)
How it was run: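 Read-out: TaqMan qRT-PCR of PTEN transcript, normalized to three housekeeping genes, fitted in both directions against 0.5% DMSO. Differentiated human HepaRG cultures received chemicals for 48 h, eight-point half-log series topping at 100 uM.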

[6] = read-out: solute carrier (SLC22A1), SLC22A1 (gene 6580); assay: LTEA_HepaRG_SLC22A1: Life Technologies and Expression Analysis (LTEA) Assay for solute carrier (SLC22A1) using HepaRG (AID 2283524)
How it was run: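 Transcript level of SLC22A1 quantified by qRT-PCR (normalized to three housekeeping genes) after 48 h chemical exposure of HepaRG cells, eight concentrations up to 100 µM, half-log steps, 0.5% DMSO vehicle. Gain or loss relative to DMSO fitted bidirectionally.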

[7] = read-out: Pyruvate Dehydrogenase Kinase 4 (PDK4), PDK4 (gene 5166); assay: LTEA_HepaRG_PDK4: Life Technologies and Expression Analysis (LTEA) Assay for Pyruvate Dehydrogenase Kinase 4 (PDK4) using HepaRG (AID 2283525)
How it was run: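 Readout is qRT-PCR of PDK4 transcript, normalized to three housekeeping genes, with bidirectional fitting against 0.5% DMSO vehicle. Differentiated HepaRG cells were treated 48 h in serum-free induction medium, duplicate wells, eight-point half-log series topping at 100 uM.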

[8] = read-out: NAD(P)H dehydrogenase [quinone] 1 (NQO1), NQO1 (gene 1728); assay: LTEA_HepaRG_NQO1: Life Technologies and Expression Analysis (LTEA) Assay for NAD(P)H dehydrogenase [quinone] 1 (NQO1) using HepaRG (AID 2283526)
How it was run: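 In this assay, gene expression is read by qRT-PCR after 48 h exposure of HepaRG cells to eight concentrations (max 100 uM, half-log) in 0.5% DMSO. Each chemical runs in duplicate, and activity is scored relative to vehicle.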

[9] = read-out: Nuclear factor erythroid 2-related factor 2 (Homo sapiens) (UniProt Q16236); assay: LTEA_HepaRG_NFE2L2: Life Technologies and Expression Analysis (LTEA) Assay for Nuclear factor erythroid 2-related factor 2 (NFE2L2) Transcription Factor using HepaRG (AID 2283527);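 further: TaqMan qRT-PCR transcript level normalised to ACTB GAPDH and POLR2A housekeeping genes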
How it was run: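 NFE2L2 transcript level was read by qRT-PCR (housekeeping ACTB/GAPDH/POLR2A normalisation) after 48 h chemical treatment of HepaRG in serum-free induction medium. Duplicate 8-point half-log curves, top 100 uM, 0.5% DMSO vehicle; up- or down-regulation fitted against vehicle.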

[10] = read-out: succinate dehydrogenase complex iron sulfur subunit B (SDHB), SDHB (gene 6390); assay: LTEA_HepaRG_SDHB: Life Technologies and Expression Analysis (LTEA) Assay for succinate dehydrogenase complex iron sulfur subunit B (SDHB) using HepaRG (AID 2283528)
How it was run: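 HepaRG cells (~100,000/well, plated 48 h) exposed in duplicate for 48 h in serum-free induction medium to 8-point half-log series from 100 uM in 0.5% DMSO; mRNA by qRT-PCR normalised to ACTB, GAPDH, POLR2A; bidirectional fit versus DMSO.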

[11] = read-out: Signal transducer and activator of transcription 3 (Homo sapiens) (UniProt P40763); assay: LTEA_HepaRG_STAT3: Life Technologies and Expression Analysis (LTEA) Assay for Signal transducer and activator of transcription (STAT3) using HepaRG (AID 2283529)
How it was run: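 STAT3 transcript quantified by qRT-PCR against three housekeeping genes (ACTB, GAPDH, POLR2A), fitted both directions relative to DMSO. HepaRG cultures exposed 48 h to eight half-log concentrations, top 100 uM, 0.5% DMSO, serum-free induction medium.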

[12] = read-out: solute carrier (SLCO1B1), SLCO1B1 (gene 10599); assay: LTEA_HepaRG_SLCO1B1: Life Technologies and Expression Analysis (LTEA) Assay for solute carrier (SLCO1B1) using HepaRG (AID 2283530)
How it was run: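 Differentiated human HepaRG cells, plated 48 h, switched to serum-free induction medium and exposed in duplicate for 48 h to 8 half-log concentrations (top 100 uM) in 0.5% DMSO. SLCO1B1 mRNA by TaqMan qRT-PCR, normalized to ACTB/GAPDH/POLR2A.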

[13] = read-out: sulfotransferase 2A1 (SULT2A1), SULT2A1 (gene 6822); assay: LTEA_HepaRG_SULT2A1: Life Technologies and Expression Analysis (LTEA) Assay for sulfotransferase 2A1 (SULT2A1) using HepaRG (AID 2283531)
How it was run: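 Differentiated human HepaRG cells in serum-free induction medium were exposed for 48 h to eight half-log concentrations (top 100 uM, 0.5% DMSO). SULT2A1 mRNA was measured by qRT-PCR, normalized to ACTB, GAPDH and POLR2A, and fitted bidirectionally against DMSO.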

[14] = read-out: Transforming Growth Factor (TGFA), TGFA (gene 7039); assay: LTEA_HepaRG_TGFA: Life Technologies and Expression Analysis (LTEA) Assay for Transforming Growth Factor (TGFA) using HepaRG (AID 2283532)
How it was run: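 TGFA transcript quantified by qRT-PCR (Fluidigm arrays) against three housekeeping genes, after 48 hours chemical treatment of HepaRG cells. Top concentration 100 uM with half-log dilutions, 8 points, duplicates, 0.5% DMSO.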

[15] = read-out: Transforming Growth Factor (TGFB1), TGFB1 (gene 7040); assay: LTEA_HepaRG_TGFB1: Life Technologies and Expression Analysis (LTEA) Assay for Transforming Growth Factor (TGFB1) Transporter using HepaRG (AID 2283533)
How it was run: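 Differentiated human HepaRG cells in serum-free induction medium were exposed in duplicate for 48 h to eight concentrations (top 100 uM, half-log steps, 0.5% DMSO). TGFB1 mRNA was quantified by qRT-PCR, normalized to ACTB, GAPDH, POLR2A, and fitted bidirectionally against DMSO.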

[16] = read-out: Tumor necrosis factor receptor 1 (TNFRSF1A), TNFRSF1A (gene 7132); assay: LTEA_HepaRG_TNFRSF1A: Life Technologies and Expression Analysis (LTEA) Assay for Tumor necrosis factor receptor 1 (TNFRSF1A) using HepaRG (AID 2283535)
How it was run: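 Differentiated human HepaRG cells were exposed in duplicate for 48 h in serum-free induction medium to eight concentrations (top 100 uM, half-log steps, 0.5% DMSO). TNFRSF1A mRNA was quantified by qRT-PCR, normalized to ACTB, GAPDH and POLR2A, then fitted bidirectionally against DMSO.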

[17] = read-out: Thyroid Hormone Responsive (THRSP), THRSP (gene 7069); assay: LTEA_HepaRG_THRSP: Life Technologies and Expression Analysis (LTEA) Assay for Thyroid Hormone Responsive (THRSP) using HepaRG (AID 2283536)
How it was run: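 THRSP transcript quantified by Fluidigm qRT-PCR against three housekeeping genes after 48 h chemical exposure of HepaRG cells in serum-free induction medium; eight-point half-log series, top 100 uM, 0.5% DMSO vehicle, duplicate wells.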

[18] = read-out: Cellular tumor antigen p53 (Homo sapiens) (UniProt P04637); assay: LTEA_HepaRG_TP53: Life Technologies and Expression Analysis (LTEA) Assay for Tumor Protein P53 (TP53) using HepaRG (AID 2283537)
How it was run: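 Differentiated HepaRG cells in serum-free induction medium exposed 48 h in duplicate to 8 half-log concentrations, top 100 uM, 0.5% DMSO. TP53 mRNA by TaqMan qRT-PCR (Fluidigm), normalized to ACTB, GAPDH, POLR2A; fitted bidirectionally versus DMSO.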

TIMP1, TIMP1 (gene 7076) = assay: LTEA_HepaRG_TIMP1: Life Technologies and Expression Analysis (LTEA) Assay for TIMP1 using HepaRG (AID 2283534);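 further: TaqMan qRT-PCR signal normalized to ACTB GAPDH and POLR2A housekeeping genes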
How it was run: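 Differentiated human HepaRG cells in serum-free induction medium were exposed 48 h to chemicals (8 half-log concentrations, top 100 uM, 0.5% DMSO). TIMP1 mRNA was quantified by TaqMan qRT-PCR, normalized to ACTB/GAPDH/POLR2A; bidirectional fit versus DMSO.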

[19] = read-out: UDP glucuronosyltransferase (UGT1A1), UGT1A1 (gene 54658); assay: LTEA_HepaRG_UGT1A1: Life Technologies and Expression Analysis (LTEA) Assay for UDP glucuronosyltransferase (UGT1A1) using HepaRG (AID 2283538)
How it was run: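 mRNA induction or loss of UGT1A1, by TaqMan qRT-PCR, in duplicate HepaRG wells after 48 h exposure to half-log dilutions topping at 100 uM; DMSO (0.5%) served as baseline.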

Measured: AC50

Signal transducer and activator of transcription 3 (Homo sapiens), sequence (P40763 whole entry, looked up): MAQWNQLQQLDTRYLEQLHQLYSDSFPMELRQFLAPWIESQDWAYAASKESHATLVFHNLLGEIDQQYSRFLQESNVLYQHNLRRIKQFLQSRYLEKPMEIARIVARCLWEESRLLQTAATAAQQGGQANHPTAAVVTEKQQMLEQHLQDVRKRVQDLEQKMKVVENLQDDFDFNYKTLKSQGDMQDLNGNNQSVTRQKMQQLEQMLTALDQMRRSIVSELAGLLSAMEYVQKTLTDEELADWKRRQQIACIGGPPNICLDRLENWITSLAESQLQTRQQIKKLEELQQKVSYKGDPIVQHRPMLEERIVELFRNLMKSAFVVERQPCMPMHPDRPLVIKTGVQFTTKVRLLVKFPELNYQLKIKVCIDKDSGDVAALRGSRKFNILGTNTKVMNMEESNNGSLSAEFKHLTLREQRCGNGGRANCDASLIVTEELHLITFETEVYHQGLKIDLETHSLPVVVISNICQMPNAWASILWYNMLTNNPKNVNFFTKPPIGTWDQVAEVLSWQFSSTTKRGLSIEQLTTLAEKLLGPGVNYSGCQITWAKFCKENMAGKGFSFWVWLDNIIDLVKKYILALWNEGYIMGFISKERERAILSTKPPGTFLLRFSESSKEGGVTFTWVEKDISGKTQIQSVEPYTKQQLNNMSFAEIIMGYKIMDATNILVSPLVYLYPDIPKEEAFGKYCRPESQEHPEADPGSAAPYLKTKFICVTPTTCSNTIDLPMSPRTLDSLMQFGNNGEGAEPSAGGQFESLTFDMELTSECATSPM
Nuclear factor erythroid 2-related factor 2 (Homo sapiens), sequence (Q16236 whole entry, looked up): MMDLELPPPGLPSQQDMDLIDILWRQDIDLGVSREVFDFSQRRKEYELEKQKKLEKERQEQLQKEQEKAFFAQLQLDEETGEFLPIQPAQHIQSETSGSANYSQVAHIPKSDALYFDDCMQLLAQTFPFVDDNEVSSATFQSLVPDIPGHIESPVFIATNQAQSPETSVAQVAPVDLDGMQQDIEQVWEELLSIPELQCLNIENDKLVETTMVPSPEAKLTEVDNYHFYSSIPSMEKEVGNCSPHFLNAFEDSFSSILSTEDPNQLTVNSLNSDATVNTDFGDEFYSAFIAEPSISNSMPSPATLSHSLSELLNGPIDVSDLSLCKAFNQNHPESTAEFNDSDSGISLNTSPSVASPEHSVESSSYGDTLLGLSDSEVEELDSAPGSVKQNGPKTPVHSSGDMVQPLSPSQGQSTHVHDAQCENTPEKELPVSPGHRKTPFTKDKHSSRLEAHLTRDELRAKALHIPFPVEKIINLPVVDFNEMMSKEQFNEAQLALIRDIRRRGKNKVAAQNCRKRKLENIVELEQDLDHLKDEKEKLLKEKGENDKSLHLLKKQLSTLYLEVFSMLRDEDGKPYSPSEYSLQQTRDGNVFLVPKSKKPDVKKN
Cellular tumor antigen p53 (Homo sapiens), sequence (P04637 whole entry, looked up): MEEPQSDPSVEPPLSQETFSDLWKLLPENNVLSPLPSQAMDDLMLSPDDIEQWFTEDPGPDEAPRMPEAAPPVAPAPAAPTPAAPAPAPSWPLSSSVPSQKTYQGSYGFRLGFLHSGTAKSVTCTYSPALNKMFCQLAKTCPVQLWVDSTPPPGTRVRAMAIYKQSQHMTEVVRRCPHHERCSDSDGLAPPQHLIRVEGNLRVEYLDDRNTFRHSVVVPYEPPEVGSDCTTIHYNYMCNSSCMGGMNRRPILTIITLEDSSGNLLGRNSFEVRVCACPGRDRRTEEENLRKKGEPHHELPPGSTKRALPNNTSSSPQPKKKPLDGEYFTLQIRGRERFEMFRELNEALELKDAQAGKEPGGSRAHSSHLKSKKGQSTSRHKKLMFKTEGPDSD
Nuclear factor NF-kappa-B p105 subunit (Homo sapiens), sequence (P19838 whole entry, looked up): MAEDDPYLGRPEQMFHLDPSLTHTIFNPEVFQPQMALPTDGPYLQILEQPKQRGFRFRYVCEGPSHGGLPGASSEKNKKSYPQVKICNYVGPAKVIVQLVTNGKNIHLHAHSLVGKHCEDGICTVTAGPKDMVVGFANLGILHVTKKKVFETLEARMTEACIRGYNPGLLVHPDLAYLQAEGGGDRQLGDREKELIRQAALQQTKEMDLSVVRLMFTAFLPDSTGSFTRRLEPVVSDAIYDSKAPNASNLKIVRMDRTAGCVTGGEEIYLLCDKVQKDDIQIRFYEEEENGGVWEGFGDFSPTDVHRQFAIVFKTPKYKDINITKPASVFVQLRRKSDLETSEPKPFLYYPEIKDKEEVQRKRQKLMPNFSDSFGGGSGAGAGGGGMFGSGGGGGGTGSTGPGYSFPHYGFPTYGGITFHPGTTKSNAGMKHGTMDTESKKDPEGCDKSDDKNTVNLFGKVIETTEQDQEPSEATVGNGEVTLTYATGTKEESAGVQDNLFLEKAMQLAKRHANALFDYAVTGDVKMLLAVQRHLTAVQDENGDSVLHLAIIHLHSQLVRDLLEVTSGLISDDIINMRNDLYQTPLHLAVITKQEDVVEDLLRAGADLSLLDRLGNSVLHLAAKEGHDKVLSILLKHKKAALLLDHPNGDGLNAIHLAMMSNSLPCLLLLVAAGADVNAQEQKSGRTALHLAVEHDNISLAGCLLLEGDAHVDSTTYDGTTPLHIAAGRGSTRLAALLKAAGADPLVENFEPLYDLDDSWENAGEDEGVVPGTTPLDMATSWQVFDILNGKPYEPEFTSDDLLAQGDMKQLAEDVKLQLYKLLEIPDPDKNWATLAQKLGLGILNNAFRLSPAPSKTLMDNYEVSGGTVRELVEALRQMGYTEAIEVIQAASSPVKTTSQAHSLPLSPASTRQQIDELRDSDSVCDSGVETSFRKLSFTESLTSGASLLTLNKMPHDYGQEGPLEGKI

N#Cc1c(Cl)cccc1Cl
not listed: TIMP1, TIMP1 (gene 7076) | [19]
inactive: all other assays above

CN=C=S
not listed: TIMP1, TIMP1 (gene 7076) | [19]
inactive: all other assays above

CC(C)Oc1cccc(NC(=O)c2ccccc2C(F)(F)F)c1
active: [2] 78.5 µM | [7] 50 µM | [19] 29.4 µM
inactive: all other assays above

O=C(Nc1ccccc1-c1ccc(Cl)cc1)c1cccnc1Cl
active: [2] 21 µM | [11] 0.539 µM
not listed: [19]
inactive: all other assays above

CNC(=O)Oc1cccc2ccccc12
not listed: TIMP1, TIMP1 (gene 7076) | [19]
inactive: all other assays above

COc1ccc(-c2ccccc2)cc1NNC(=O)OC(C)C
not listed: [19]
inactive: all other assays above

CCCC(=NOCC)C1=C(O)CC(CC(C)SCC)CC1=O (stereo unspecified)
not listed: [19]
inactive: all other assays above

From PubChem BioAssay (EPA / NIEHS)
